Bioassay records: PubChem BioAssay, National Center for Advancing Translational Sciences (NCATS)
Only some compounds are listed: those with a hit (about 6.1% of all), similar ones and a draw of the others.
RORg inh – inhibitors of mouse ROR gamma transcriptional activity. Drosophila S2 Gal4-RORgamma UAS-luciferase reporter, 20 h. 5.4% of 310,000 active. Potency, µM (titrated, usually from 53.6 µM), for the others: top-dose activity change, negative = inhibition, usual class: inhibitors. P51450; note: % is set by controls: 0 for no effect and ±100 for the full control effect; nearly all actives have a fitted effect of over 60% in size
Target sequence (P51450 whole entry, looked up, the tested form may be a part): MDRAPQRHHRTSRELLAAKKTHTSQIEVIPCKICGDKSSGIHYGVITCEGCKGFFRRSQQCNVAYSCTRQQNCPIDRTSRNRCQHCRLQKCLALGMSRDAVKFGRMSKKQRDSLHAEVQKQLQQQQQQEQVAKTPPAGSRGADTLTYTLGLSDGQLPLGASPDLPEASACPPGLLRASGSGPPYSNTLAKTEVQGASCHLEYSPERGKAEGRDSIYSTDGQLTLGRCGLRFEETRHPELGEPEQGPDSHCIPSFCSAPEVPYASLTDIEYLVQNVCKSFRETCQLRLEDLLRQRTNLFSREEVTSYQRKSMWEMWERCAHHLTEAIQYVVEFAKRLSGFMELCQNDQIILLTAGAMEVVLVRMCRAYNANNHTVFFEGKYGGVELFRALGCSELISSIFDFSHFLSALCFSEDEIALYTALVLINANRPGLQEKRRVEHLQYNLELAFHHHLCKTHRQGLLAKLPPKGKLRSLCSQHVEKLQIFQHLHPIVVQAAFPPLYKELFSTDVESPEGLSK
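A Gal4/UAS one-hybrid system in insect cells: metallothionein-promoter Gal4–ROR gamma fusion plus Photinus luciferase reporter. Copper sulfate 700 uM final, 20 hr ambient incubation, luminescent detection after 10 min with reagent.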
S2 tox – viability counter-screen for ATXN expression inhibitors; S2 cells (HEK-293 line with an ATXN2-luciferase reporter) viability, CellTiter-Fluor protease fluorescence, 24 h; Potency, µM (titrated, usually from 56.7 µM), actives largely listed as cytotoxic; 0.49% of 400,000 active; AID 651635; note: nearly all actives have a fitted effect of over 40% in size
TGFb inhibitor – inhibitors of TGF-b signaling. HepG2 CAGA-GFP TGF-b/SMAD3 reporter, GFP fluorescence, 18 h; TGF-beta stimulated, 500 pg/mL final. Potency, µM (doses to about 46.1 µM), for the others: top-dose activity, negative = inhibition, usual class: inhibitors. 1.2% of 410,000 active; note: % is set by controls: 0 for no effect and ±100 for the full control effect; nearly all actives have a fitted effect of over 65% in size
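HEPG2 CAGA-GFP cells (1000/well, DMEM with 1% FBS) were pre-incubated 2 h at 37 degrees C, given compound by pin tool, then stimulated with TGF-beta at 500 pg/mL final for 18 h before per-cell GFP fluorescence imaging.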
ATXN2 expr inh – inhibitors of ATXN2 expression; 0.72% of 360,000 active; Potency, µM (titrated, usually from 57 µM), for inactives: top-dose activity change, negative = inhibition, hits mostly inhibitors; HEK-293 ATXN2-luciferase reporter, luminescence, 24 h; AID 1745845; note: % is set by controls: 0 for no effect and ±100 for the full control effect; nearly all actives have a fitted effect of over 55% in size
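qHTS (up to 57 uM final) was run with 24 h compound exposure of reporter cells at 37 °C. Each well was multiplexed: SteadyGlo luminescence measured ATXN2-luciferase expression after a fluorogenic Gly-Phe-AFC viability readout (25 uM final).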
HepG2 viability – HepG2 cytotoxicity, counter-screen for TGF-b inhibitors | 0.76% of 410,000 active | Potency, µM (series often up to 46.1 µM), without a hit: top-dose activity change, negative = cytotoxicity, actives largely listed as cytotoxic | HepG2 CAGA-GFP viability, ATP luminescence, 18 h
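CellTiter-Glo luminescence gave cytotoxicity after 18 hours at 37 degrees C. The cells were HepG2 CAGA-GFP in 1% FBS DMEM, stimulated with 500 pg/mL TGF-beta after compound addition. %Activity was normalised to no-cell wells (complete cell-killing) and DMSO (no toxicity), and curves were fitted and classified.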
Gal4-VP16 FLuc – Gal4-VP16 reporter inhibition counter-screen; AID 2546; 3.5% of 310,000 active; Drosophila S2 Gal4-VP16 UAS-luciferase, luminescence, 20 h; Potency, µM (doses to about 53.6 µM), for the others: at the top dose activity, negative = inhibition, actives largely listed as inhibitors;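 note: Gal4-VP16 expression switched on by copper sulfate through the metallothionein promoter; % is set by controls: 0 for no effect and ±100 for the full control effect; nearly all actives have a fitted effect of over 50% in size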
Starred values were filed as active, the others as inactive; i = inactive; ? = inconclusive; . = not tested or not shown; ! = not active in a repeat; [ ] = another dose, or the depositor's remark. Calls come from the whole dose curve; as a rule, active = well fitted curve in the direction sought with a large enough effect; inconclusive = small, poorly fitted or top-dose-only effect, or another doubt; inactive = no such curve, though single readings can be large; an effect the other way counts as inactive or inconclusive. Potency is the fitted concentration of half-maximal effect.

SMILES | RORg inh | S2 tox | TGFb inhibitor | ATXN2 expr inh | HepG2 viability | Gal4-VP16 FLuc
CC(C)c1oc(=O)cc2c1[C@@H](O)[C@H]1OC(=O)[C@@]3(C)CC[C@@H](O)[C@@]2(C)C13 (some centres undefined) | 20µM* | ? | 2µM* | 12.6µM* | -24.9% | 5.01µM*
COc1cccc(-n2c(/C=C\c3ccc(Cl)cc3)nc3ccccc3c2=O)c1 | . | . | -12.5% | . | -11.4% | .
CC(=O)Oc1ccc(/C=C/c2cc(OC(C)=O)cc(OC(C)=O)c2)cc1 | 3.98µM* | . | . | . | . | ?
COC(=O)NC/C=C\c1nc(CC/C=C\C(=O)O[C@H]2C[C@H]3CC(=O)O[C@@H](/C=C\CC(C)C)C[C@@H]4CC[C@H](C)[C@H](C[C@@H](OC)C[C@H](C2)O3)O4)co1 | 0.0056µM* | . | . | . | . | ?
CC(=O)O[C@H]1C(=O)[C@@]2(C)C([C@H](OC(=O)c3ccccc3)[C@]3(O)C[C@H](OC(=O)[C@H](O)[C@@H](NC(=O)Cc4ccccc4)c4ccccc4)C(C)=C1C3(C)C)[C@]1(OC(C)=O)CO[C@@H]1C[C@@H]2O (some centres undefined) | ? | ? | ? | 0.0% | -19.5% | 12.6µM*
CN(C)c1ccc(C=C2C(=O)NC(=O)NC2=O)cc1 | . | i | -4.8% | -28.4% | -5.2% | .
COc1ccc(C(=O)Oc2cccc3cccnc23)cc1S(=O)(=O)N1CCOCC1 | 2.51µM* | i | 12.6µM* | -11.5% | 12.6µM* | 4.47µM*
C/C(=C\c1ccc(N(C)C)cc1)[N+](=O)[O-] | 7.08µM* | . | ? | 31.6µM* | 10µM* | 22.4µM*
CN(C(=O)Cc1ccc(Cl)c(Cl)c1)[C@H](CN1CCCC1)c1cccc(N=C=S)c1 | 31.6µM* | . | . | . | . | ?
COc1ccc(OC)c(CC(C)N)c1 (centres undefined) | . | ? | . | 2.3%[116 µM] | . | .
C[C@@H]1CC[C@H]2[C@H](C)[C@H]3CC[C@@]4(O)[C@@H]5CC(=O)[C@H]6CC(=O)CC[C@]6(C)[C@H]5C[C@H]4[C@@H]3CN2C1 | -1.4% | . | . | . | . | -3.4%
CC(C)Br | 13.4% | . | . | . | . | -1.6%
O=C(c1ccccc1)C(CN1CCCC1)c1ccccc1 (centres undefined) | 5.62µM* | . | ? | ? | 5.62µM* | 4.47µM*
CC(=O)CC(c1ccc(O)cc1)c1c(O)c2ccccc2oc1=O (centres undefined) | 0.0% | . | . | . | . | 3.5%
C[C@]12C=CC(=O)C=C1CC[C@@H]1C2=CC[C@]2(C)[C@@H](C(=O)CN3CCN(c4cc(N5CCCC5)nc(N5CCCC5)n4)CC3)CC[C@@H]12 | . | ? | 1.5% | -21.8% | 25.1µM* | .
Nc1nc2c(s1)CCCCCCCCCC2 | 11.2µM* | i | -5.4% | 8.2% | -9.3% | 6.3%
O=C(Oc1cccc2cccnc12)c1ccccc1 | 1.41µM* | ? | . | ? | . | ?
CC(C)Oc1cccc(NC(=O)c2ccccc2C(F)(F)F)c1 | . | i | . | -12.9%[116 µM] | . | .
C#C[C@]1(O)C=C[C@@H]2[C@@H]3CCC4=CC(=O)CC[C@@H]4[C@H]3CC[C@@]21CC | . | . | . | 9.5% | . | .
O=c1ccc(=O)[nH][nH]1 | 5.9% | . | . | . | . | 20.3%
CC(C)(C)c1ccc(O)c(N=Cc2c(O)ccc3ccccc23)c1 | 12.6µM* | ? | ? | ? | -36.3% | 11.2µM*
CCc1ccc(-c2nc(CN3CCCC(C(=O)NCc4ccc(C)cc4)C3)c(C)o2)cc1 (centres undefined) | . | i | ? | 3.1% | -13.9% | .
O=C(CN1CCCC1)c1ccccc1 | . | . | -1.1% | . | -1.6% | .
C=CCC1(C(C)CC)C(=O)NC(=O)NC1=O (centres undefined) | . | i | . | 2.6% | . | .
O=c1c2ccccc2sn1-c1ccc(Cl)cc1 | . | 17.8µM* | ? | ? | -78.4% | .
SMILES | RORg inh | S2 tox | TGFb inhibitor | ATXN2 expr inh | HepG2 viability | Gal4-VP16 FLuc
Cc1ccc([C@@H]2CC(=O)[C@@H]3CN(S(=O)(=O)c4ccccc4C)[C@H](c4ccc(Cl)cc4)C[C@@H]3N2S(=O)(=O)c2ccc(C)cc2)cc1 | . | ? | -1.1% | -8.4% | -2.4% | .
CN(C)c1ccc(/C=C/[N+](=O)[O-])cc1 | 11.2µM* | i | -17.3% | 29.8% | -11.6% | 12.6µM*
Cc1ccc(-n2sc3ccccc3c2=O)cc1 | 5.01µM* | ? | ? | 0.0% | -104.1% | 1.58µM*
COc1ccc(C(=O)N2CCOCC2)cc1S(=O)(=O)N1CCC(C)CC1 | -14.8% | i | 11.0% | 6.7% | 8.2% | -3.9%
Cc1ccc(/C=C/C(=O)C2C(=O)c3ccccc3C2=O)cc1 | 6.31µM* | i | -1.4% | ? | -29.7% | ?
Nc1ccc([N+](=O)[O-])cc1N | 7.3% | . | . | . | . | -4.6%
CCOc1ccc(NS(=O)(=O)c2ccc(Cl)c(N=Nc3c(O)[nH]c(=S)[nH]c3=O)c2)cc1Br | . | . | ? | . | -47.5% | .
Nc1c2c(nc3sc4c(c13)CCCC4)CCCCC2 | 21.2% | ? | 5.1% | -17.3% | -19.9% | 6.7%
C[C@]12CC[C@H]3[C@@H](CCC4=CC(=O)CC[C@@H]43)[C@@H]1CC[C@@H]2OC(=O)CCc1ccccc1 | . | i | . | -4.3% | . | .
Cc1cccc(N=Nc2ccc(N(C)C)cc2)c1 | 7.94µM* | ? | 3.0% | 28.8% | 0.1% | 12.6µM*
CC/C(CC(c1ccccc1)c1c(O)c2ccccc2oc1=O)=N\NC(N)=S (centres undefined) | 10µM* | ? | ? | 0.0% | -2.0% | ?
CC1CCCCC1n1c(-c2cccnc2)n[nH]c1=S (centres undefined) | 10µM* | i | -7.4% | -10.1% | -15.3% | ?
CNCCC(Oc1ccc(C(F)(F)F)cc1)c1ccccc1 (centres undefined) | 15.8% | 31.6µM* | 54.6% | 28.2µM*! | -46.9% | -20.1%
CCC(C(=O)c1ccccc1)P(=O)(NN)c1ccccc1 (centres undefined) | -3.2% | i | -5.6% | -2.4% | -30.8% | -1.2%
O=C(CCCCCn1c(=S)[nH]c2ccccc2c1=O)N1CCC2(CC1)OCCO2 | 10µM* | i | -1.3% | 0.5% | 5.6% | ?
CC1CCCN(CCCNC(=O)c2ccc3c(c2)N(Cc2cccc(Cl)c2)C(=O)c2ccccc2S3=O)C1 (centres undefined) | . | ? | 17.8µM* | . | 12.6µM* | .
Oc1c(C(Nc2cccnc2)c2ccccc2F)ccc2cccnc12 (centres undefined) | . | . | ? | . | -10.4% | .
COc1ccc(C)cc1NC(=O)C1CCN(S(=O)(=O)c2ccc3[nH]c(=O)oc3c2)CC1 | . | i | -8.3% | -2.8% | -33.7% | .
